Bioassay records deposited in PubChem by National Center for Advancing Translational Sciences (NCATS).
Sampled rows, rich in hits. Any-hit rate of the full collection: about 21%.
AMA1-RON2 inh: qHTS for Inhibitors of AMA1-RON; Towards Development of Antimalarial Drug Lead: Primary Screen; Plasmodium falciparum AMA1 (3D7) - RON2 peptide interaction; AlphaScreen AMA1-biotinylated RON2 peptide binding; Potency, µM (highest dose often 58.2 µM), most hits filed as inhibitors; actives 0.2% (n = 360,000); also: nearly all actives have a fitted effect of over 45% in size
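AMA1 (3D7) with his tag at 25 nM final met compounds first, then biotinylated RON2 peptide at 25 nM; detection used donor plus acceptor beads, 10 µg/mL apiece, read by AlphaScreen after 30 min at room temperature.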
Shiga inhibitor: A qHTS for Small Molecule Inhibitors of Shiga Toxin; Vero cells, Shiga toxin protein synthesis inhibition reporter; inhibition, % at 38.7 µM; actives 9.2% (n = 290,000); AID 2315, 2010; in the data active = inhibition mostly above about 28%, no sharp cut-off; inactive = mostly below about 43%
HCV inhibitor: qHTS Assay for Inhibitors of Hepatitis C Virus (HCV); Huh7.5.1 HCVcc-Cre infection, luciferase reporter, 44 h; Potency, µM (highest dose often 41.8 µM), hits mostly inhibitors; actives 3.4% (n = 340,000)
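Antiviral activity was scored by luciferase reporter output from cells infected with HCVcc-Cre (~0.5 moi) in presence of compound, 44 h infection period, cells seeded 1,000/well 4 h prior.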
Cycloheximide cs: Cycloheximide Counterscreen for Small Molecule Inhibitors of Shiga Toxin; max response, %; cell reporter, cycloheximide protein synthesis inhibition counterscreen; AID 2314, 2010; actives 12% (n = 300,000); in the data active = max response mostly above about 13%, no sharp cut-off; inactive = mostly below about 14%; also: read at 38.3 µM for the half of the compounds with a filed dose
Pf growth 48h: Primary qHTS for delayed death inhibitors of the malarial parasite plastid, 48 hour incubation | actives 5.9% (n = 310,000) | Potency, µM (doses to about 28.7 µM), hits mostly inhibitors | P. falciparum luciferase growth in erythrocytes, 48 h
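In quantitative HTS format, infected erythrocytes bearing luciferase-reporter parasites were treated for a single generation at 37 C. Luminescence after adding detection reagent served as the growth measure.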
Pf growth 96h: Primary qHTS for delayed death inhibitors of the malarial parasite plastid, 96 hour incubation. P. falciparum luciferase reporter growth, 96 h. Potency, µM (top dose mostly 28.7 µM), actives largely listed as inhibitors. actives 6.9% (n = 320,000). AID 504834, 2011
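Cell-based qHTS: luciferase-tagged P. falciparum in erythrocytes (2% hematocrit, 0.05% parasitemia final) incubated with compounds for 96 hours, 37 C, 5% CO2; luciferase detection reagent then added and luminescence measured.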
Each line names hits and unclear results; the compound was inactive in the other large screens. Unless noted, calls follow the shape of the dose curve; as a rule, active = well fitted curve in the direction sought with a large enough effect; inconclusive = small, poorly fitted or top-dose-only effect, or another doubt; inactive = no such curve, though single readings can be large; an effect the other way counts as inactive or inconclusive.

Cc1cccc(-c2nnc(-c3cccc(NC(=O)Cc4cccs4)c3)o2)c1	HCV inhibitor inconclusive, Cycloheximide cs 20, Pf growth 48h inconclusive, Pf growth 96h 10µM
Cc1cc(C(=O)N/N=C/c2cccc(OC(=O)c3cccc(Br)c3)c2)n[nH]1	Shiga inhibitor 23
O=[N+]([O-])c1ccc(N2CCCCC2)cc1SCCO	none
C[C@H](NC(=O)c1ccccc1)C(=O)Nc1nc(-c2ccccn2)cs1	HCV inhibitor inconclusive, Pf growth 48h inconclusive
CN(/N=C/c1cccnc1)c1cnn(-c2ccc(F)c(Cl)c2)c(=O)c1Cl	Cycloheximide cs 20.3 (no result: Pf growth 96h)
COC(=O)CNC(c1ccccc1)c1cc(C)ccc1NC(=O)c1cccc(Cl)c1 (stereo not drawn)	HCV inhibitor inconclusive, Pf growth 48h inconclusive, Pf growth 96h 13µM
O=C(CCl)N(C1CCCC1)C1CCS(=O)(=O)C1 (stereo not drawn)	HCV inhibitor inconclusive, Pf growth 48h inconclusive, Pf growth 96h inconclusive
O=C(Nc1ccc(F)cc1F)c1cc(-c2ccco2)on1	Shiga inhibitor 93.3, Cycloheximide cs 30.7
CC(=O)N/C(=C\c1cccc([N+](=O)[O-])c1)C(=O)NC(C)C	none
CCOC(=O)C1(Cc2cccc(F)c2)CCN(C(=O)c2ccoc2C)CC1	Cycloheximide cs 11.6, Pf growth 48h 10.4µM
CC(=O)Nc1ccc2c(c1)C(=O)N(c1cccc(C)c1)C2=O	HCV inhibitor inconclusive
O=C(c1ccc(Br)s1)N1CCc2ccccc2C1	Shiga inhibitor 152, HCV inhibitor inconclusive, Cycloheximide cs 49
C=CCn1c2ccccc2c(=O)c2cc(C#Cc3ccsc3)ccc21	Pf growth 48h 0.0465µM, Pf growth 96h 0.329µM (no result: AMA1-RON2 inh, HCV inhibitor)
CCN(CC)c1ccc(/C=N/NC(=O)c2cccc(S(=O)(=O)N3CCOCC3)c2)c(O)c1	HCV inhibitor inconclusive, Pf growth 48h 10µM, Pf growth 96h inconclusive
CC(=O)NC(C)(c1ccccc1)c1nc(-c2cccc(C(F)(F)F)c2)cs1 (stereo not drawn)	none (no result: Shiga inhibitor, HCV inhibitor, Cycloheximide cs, Pf growth 48h, Pf growth 96h)
Cc1ccc(-n2cc(CNC(C)Cc3cnccn3)c(-c3cccc(C)c3)n2)cc1 (stereo not drawn)	Pf growth 48h 3.3µM
CCN(CC)CCn1c(NC(=O)c2ccc(C(F)(F)F)cc2)nc2ccccc21	Pf growth 96h inconclusive
COc1ccc(NC(=O)Cc2csc(NC(=O)Nc3ccccc3OC)n2)c(OC)c1	none (no result: Shiga inhibitor, Cycloheximide cs)
C#Cc1ccc(C(=O)NCc2ccc(N3CCCC3=O)cc2)cc1	none
COc1ccc(C(=O)Nc2nnc(SCC(=O)NC3CCCC3)s2)c(OC)c1	Shiga inhibitor 96.0, Cycloheximide cs 41.6
O=C(Nc1ccc2c(c1)nc1n2CCSC1)c1ccco1	none
CC(O)CSc1nc2c(c(=O)[nH]c(=O)n2C)n1Cc1ccccc1Cl (stereo not drawn)	none
Cc1ccc(NC(=O)N2CCC(=O)N2)cc1	Shiga inhibitor 77, Cycloheximide cs 37
CCCCCCSc1nsc(NC(=O)CC(C)C)n1	Shiga inhibitor 37, Cycloheximide cs 27, Pf growth 96h inconclusive
CC1CCC(NC(=O)c2cc(S(=O)(=O)N3CCCCC3)ccc2N2CCOCC2)CC1 (stereo not drawn)	Pf growth 48h 9.3µM, Pf growth 96h inconclusive (no result: Shiga inhibitor, Cycloheximide cs)
CCOC(=O)C1=CCC(c2cccc(C)c2)N(S(=O)(=O)c2ccc(C)cc2)C1 (stereo not drawn)	none (no result: Shiga inhibitor, HCV inhibitor, Cycloheximide cs, Pf growth 48h, Pf growth 96h)
Cc1ccc(N(Cc2ccccc2)C(=O)c2ccc(S(=O)(=O)N3CCOCC3)cc2)cc1	Pf growth 48h 13.1µM, Pf growth 96h inconclusive (no result: Shiga inhibitor, Cycloheximide cs)
Cc1ccccc1-c1cnc(C(O)c2ccc(Cl)c(F)c2)[nH]1 (stereo not drawn)	none (no result: Shiga inhibitor, HCV inhibitor, Cycloheximide cs, Pf growth 48h, Pf growth 96h)
CCOC(=O)C1C(=O)C=C(c2ccc(C)cc2)CC1c1ccc([N+](=O)[O-])cc1 (stereo not drawn)	HCV inhibitor inconclusive, Pf growth 48h inconclusive, Pf growth 96h 9.3µM
O=C(NN=C1c2ccccc2-c2ccccc21)c1ccccc1Br	HCV inhibitor inconclusive
COc1ccc(Br)cc1C1C2C=CCCC2(C)C(=O)N1Cc1ccccc1 (stereo not drawn)	none (no result: AMA1-RON2 inh, HCV inhibitor, Pf growth 48h, Pf growth 96h)
Cc1ccc([C@H]2C(C(=O)O)=CCN2S(=O)(=O)c2ccc(C)cc2)cc1	none (no result: Shiga inhibitor, HCV inhibitor, Cycloheximide cs, Pf growth 48h, Pf growth 96h)
